Assay results as given in PubChem BioAssay (EPA / NIEHS).
The source made the active and inactive calls. Rule for the calls: active = hit-call score of the fitted dose curve at least 0.9, where 1 is the maximum; inactive = score below 0.9.

Key:
Conditions in all cases: mRNA level, 48 h; actives raise or lower the signal
[1] = read-out: Insulin-like growth factor-binding protein 1 (IGFBP1), IGFBP1 (gene 3484); test: LTEA_HepaRG_IGFBP1: Life Technologies and Expression Analysis (LTEA) Assay for Insulin-like growth factor-binding protein 1 (IGFBP1) using HepaRG (AID 2283508)
Procedure, shortened: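 qRT-PCR mRNA read-out (TaqMan, Fluidigm array), normalised to three housekeeping genes; HepaRG cells, 48 h exposure, 8-pt half-log series from 100 uM, 0.5% DMSO vehicle; bidirectional curve fit vs DMSO baseline.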

[2] = read-out: Interleukin 6 (IL6), IL6 (gene 3569); test: LTEA_HepaRG_IL6: Life Technologies and Expression Analysis (LTEA) Assay for Interleukin 6 (IL6) using HepaRG (AID 2283509)
Procedure, shortened: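 Transcript levels, normalized to three housekeeping genes, were quantified by qRT-PCR after 48 h chemical treatment of HepaRG cells. Eight-point half-log series from 100 uM in 0.5% DMSO, duplicates. Fitted both directions against DMSO baseline.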

[3] = read-out: Interleukin 6 Receptor (IL6R), IL6R (gene 3570); test: LTEA_HepaRG_IL6R: Life Technologies and Expression Analysis (LTEA) Assay for Interleukin 6 Receptor (IL6R) using HepaRG (AID 2283510)
Procedure, shortened: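 Cells were thawed, plated and cultured 48 h, then medium was changed to serum-free induction medium. Chemicals were added in duplicate (100 uM top, half-log steps, 0.5% DMSO) for 48 h. Lysates were analyzed by qRT-PCR for IL6R expression.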

[4] = read-out: Potassium channel subfamily K member 1 (KCNK1), KCNK1 (gene 3775); test: LTEA_HepaRG_KCNK1: Life Technologies and Expression Analysis (LTEA) Assay for Potassium channel subfamily K member 1 (KCNK1) using HepaRG (AID 2283511)
Procedure, shortened: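 KCNK1 transcript measured by TaqMan qRT-PCR against three housekeeping genes, after HepaRG cells were treated 48 h with eight half-log concentrations (top 100 uM, 0.5% DMSO). Curves fitted bidirectionally relative to vehicle.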

[5] = read-out: Keratin 19 (KRT19), KRT19 (gene 3880); test: LTEA_HepaRG_KRT19: Life Technologies and Expression Analysis (LTEA) Assay for Keratin 19 (KRT19) using HepaRG (AID 2283512)
Procedure, shortened: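 HepaRG, 48 h chemical exposure, 8-pt half-log CRC from 100 uM, 0.5% DMSO vehicle, duplicates. Readout: TaqMan qRT-PCR of KRT19 mRNA, housekeeping-normalized (ACTB/GAPDH/POLR2A). Bidirectional fit vs DMSO baseline.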

[6] = read-out: JUN Transcription Factor, JUN (gene 3725); test: LTEA_HepaRG_JUN: Life Technologies and Expression Analysis (LTEA) Assay for JUN Transcription Factor using HepaRG (AID 2283513)
Procedure, shortened: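 Read-out is JUN transcript level by TaqMan qRT-PCR, normalized to ACTB, GAPDH and POLR2A, after 48 h chemical treatment of HepaRG cells. Concentration-response spanned eight half-log points up to 100 uM in 0.5% DMSO.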

[7] = read-out: Lipase C (LIPC), LIPC (gene 3990); test: LTEA_HepaRG_LIPC: Life Technologies and Expression Analysis (LTEA) Assay for Lipase C (LIPC) using HepaRG (AID 2283514)
Procedure, shortened: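 LIPC expression was quantified by qRT-PCR against three housekeeping genes (ACTB, GAPDH, POLR2A). Differentiated human HepaRG cells received eight half-log doses (top 100 uM, 0.5% DMSO) in duplicate for 48 h; fitting bidirectional relative to DMSO.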

[8] = read-out: Lipoprotein lipase (LPL), LPL (gene 4023); test: LTEA_HepaRG_LPL: Life Technologies and Expression Analysis (LTEA) Assay for Lipoprotein lipase (LPL) using HepaRG (AID 2283515)
Procedure, shortened: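 LPL transcript levels quantified by TaqMan qRT-PCR against three housekeeping genes after 48 h chemical treatment of HepaRG cells. Eight-point half-log series from 100 uM in 0.5% DMSO, tested in duplicate; bidirectional fitting versus vehicle.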

[9] = read-out: MicroRNA 122 (MIR122), gene 406906; test: LTEA_HepaRG_MIR122: Life Technologies and Expression Analysis (LTEA) Assay for MicroRNA 122 (MIR122) using HepaRG (AID 2283516); note: the transcript read is the microRNA miR-122
Procedure, shortened: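 Human liver HepaRG cultures receive test chemicals for 48 h at eight half-log concentrations from 100 uM. Expression is quantified by qRT-PCR with ACTB/GAPDH/POLR2A normalization and fitted bidirectionally against 0.5% DMSO.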

[10] = read-out: matrix metalloproteinase-10 (MMP10), MMP10 (gene 4319); test: LTEA_HepaRG_MMP10: Life Technologies and Expression Analysis (LTEA) Assay for matrix metalloproteinase-10 (MMP10) using HepaRG (AID 2283517)
Procedure, shortened: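 Expression measured by TaqMan qRT-PCR with ACTB/GAPDH/POLR2A normalisation after 48 h chemical exposure of HepaRG cells. Eight half-log concentrations, top 100 uM, 0.5% DMSO vehicle, duplicates; gain or loss fitted against vehicle.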

[11] = read-out: MYC, MYC (gene 4609); test: LTEA_HepaRG_MYC: Life Technologies and Expression Analysis (LTEA) Assay for MYC using HepaRG (AID 2283518)
Procedure, shortened: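 qRT-PCR read-out of MYC transcript (Fluidigm TaqMan, housekeeping-normalized) after 48 h chemical exposure of HepaRG cells; eight concentrations, top 100 uM, half-log steps. Bidirectional curve fitting against 0.5% DMSO vehicle baseline.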

[12] = read-out: matrix metalloproteinase-3 (MMP3), MMP3 (gene 4314); test: LTEA_HepaRG_MMP3: Life Technologies and Expression Analysis (LTEA) Assay for matrix metalloproteinase-3 (MMP3) using HepaRG (AID 2283519)
Procedure, shortened: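 Fluidigm-based TaqMan qRT-PCR, normalized to ACTB, GAPDH and POLR2A and fitted bidirectionally versus 0.5% DMSO, measured transcript levels. Treatment: duplicate 48 h exposures of HepaRG cells, ~100,000/well, to eight half-log concentrations topping at 100 uM.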

[13] = read-out: Paternally Expressed 10 (PEG10), PEG10 (gene 23089); test: LTEA_HepaRG_PEG10: Life Technologies and Expression Analysis (LTEA) Assay for Paternally Expressed 10 (PEG10) using HepaRG (AID 2283520);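 for AC50: PEG10 transcript by qRT-PCR normalised to ACTB GAPDH and POLR2A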
Procedure, shortened: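 Human HepaRG cultures are dosed for 48 h across an eight-point half-log series starting at 100 uM, with 0.5% DMSO as vehicle and baseline. Gain or loss of PEG10 transcript is measured by qRT-PCR and fitted in both directions.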

[14] = read-out: Protein phosphatase 2A (PPP2R4), PTPA (gene 5524); test: LTEA_HepaRG_PPP2R4: Life Technologies and Expression Analysis (LTEA) Assay for Protein phosphatase 2A (PPP2R4) using HepaRG (AID 2283522)
Procedure, shortened: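 Cells were plated, cultured 48 h, switched to serum-free induction medium, then dosed for 48 h (8 points, max 100 uM, 0.5% DMSO). RNA was isolated and PPP2R4 expression measured by TaqMan qRT-PCR.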

[15] = read-out: Phosphatase and tensin (PTEN), PTEN (gene 5728); test: LTEA_HepaRG_PTEN: Life Technologies and Expression Analysis (LTEA) Assay for Phosphatase and tensin (PTEN) using HepaRG (AID 2283523)
Procedure, shortened: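 Read-out: TaqMan qRT-PCR of PTEN transcript, normalized to three housekeeping genes, fitted in both directions against 0.5% DMSO. Differentiated human HepaRG cultures received chemicals for 48 h, eight-point half-log series topping at 100 uM.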

[16] = read-out: solute carrier (SLC22A1), SLC22A1 (gene 6580); test: LTEA_HepaRG_SLC22A1: Life Technologies and Expression Analysis (LTEA) Assay for solute carrier (SLC22A1) using HepaRG (AID 2283524)
Procedure, shortened: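 Transcript level of SLC22A1 quantified by qRT-PCR (normalized to three housekeeping genes) after 48 h chemical exposure of HepaRG cells, eight concentrations up to 100 µM, half-log steps, 0.5% DMSO vehicle. Gain or loss relative to DMSO fitted bidirectionally.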

[17] = read-out: Pyruvate Dehydrogenase Kinase 4 (PDK4), PDK4 (gene 5166); test: LTEA_HepaRG_PDK4: Life Technologies and Expression Analysis (LTEA) Assay for Pyruvate Dehydrogenase Kinase 4 (PDK4) using HepaRG (AID 2283525)
Procedure, shortened: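 Readout is qRT-PCR of PDK4 transcript, normalized to three housekeeping genes, with bidirectional fitting against 0.5% DMSO vehicle. Differentiated HepaRG cells were treated 48 h in serum-free induction medium, duplicate wells, eight-point half-log series topping at 100 uM.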

[18] = read-out: NAD(P)H dehydrogenase [quinone] 1 (NQO1), NQO1 (gene 1728); test: LTEA_HepaRG_NQO1: Life Technologies and Expression Analysis (LTEA) Assay for NAD(P)H dehydrogenase [quinone] 1 (NQO1) using HepaRG (AID 2283526)
Procedure, shortened: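 Transcript induction or suppression is quantified by qRT-PCR in human HepaRG liver cells dosed for 48 hours. Eight half-log concentrations topping at 100 uM are used, with 0.5% DMSO as vehicle and baseline.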

[19] = read-out: Nuclear factor erythroid 2-related factor 2 (Homo sapiens) (UniProt Q16236); test: LTEA_HepaRG_NFE2L2: Life Technologies and Expression Analysis (LTEA) Assay for Nuclear factor erythroid 2-related factor 2 (NFE2L2) Transcription Factor using HepaRG (AID 2283527)
Procedure, shortened: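 NFE2L2 transcript level was read by qRT-PCR (housekeeping ACTB/GAPDH/POLR2A normalisation) after 48 h chemical treatment of HepaRG in serum-free induction medium. Duplicate 8-point half-log curves, top 100 uM, 0.5% DMSO vehicle; up- or down-regulation fitted against vehicle.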

[20] = read-out: Nuclear factor NF-kappa-B p105 subunit (Homo sapiens) (UniProt P19838); test: LTEA_HepaRG_NFKB1: Life Technologies and Expression Analysis (LTEA) Assay for Nuclear Factor Kappa B Subunit 1 (NFKB1) using HepaRG (AID 2283521);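 note: TaqMan qRT-PCR transcript normalised to ACTB GAPDH and POLR2A housekeeping genes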
Procedure, shortened: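 Differentiated human HepaRG cells in serum-free induction medium with 0.5% DMSO were exposed for 48 h to eight half-log concentrations, top 100 uM, in duplicate. NFKB1 mRNA measured by Fluidigm TaqMan qRT-PCR, normalised to ACTB, GAPDH and POLR2A; bidirectional fit versus DMSO.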

Measured: AC50

Nuclear factor erythroid 2-related factor 2 (Homo sapiens), sequence (Q16236 whole entry, looked up): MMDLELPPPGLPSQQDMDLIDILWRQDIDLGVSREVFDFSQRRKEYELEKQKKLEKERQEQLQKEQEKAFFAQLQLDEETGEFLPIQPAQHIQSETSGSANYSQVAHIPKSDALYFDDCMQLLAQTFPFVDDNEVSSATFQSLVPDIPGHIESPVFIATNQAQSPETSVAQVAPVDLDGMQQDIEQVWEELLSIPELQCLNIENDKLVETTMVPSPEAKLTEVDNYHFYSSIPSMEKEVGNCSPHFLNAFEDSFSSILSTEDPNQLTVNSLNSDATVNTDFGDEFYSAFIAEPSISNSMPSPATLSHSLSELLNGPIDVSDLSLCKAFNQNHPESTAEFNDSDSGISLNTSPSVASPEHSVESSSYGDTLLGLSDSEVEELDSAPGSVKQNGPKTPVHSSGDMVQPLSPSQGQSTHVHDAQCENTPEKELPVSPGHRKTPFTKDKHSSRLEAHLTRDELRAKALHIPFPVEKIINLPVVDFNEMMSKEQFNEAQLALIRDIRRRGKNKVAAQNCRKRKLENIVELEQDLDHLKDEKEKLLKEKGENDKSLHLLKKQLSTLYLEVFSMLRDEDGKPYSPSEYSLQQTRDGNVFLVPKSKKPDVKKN
Nuclear factor NF-kappa-B p105 subunit (Homo sapiens), sequence (P19838 whole entry, looked up): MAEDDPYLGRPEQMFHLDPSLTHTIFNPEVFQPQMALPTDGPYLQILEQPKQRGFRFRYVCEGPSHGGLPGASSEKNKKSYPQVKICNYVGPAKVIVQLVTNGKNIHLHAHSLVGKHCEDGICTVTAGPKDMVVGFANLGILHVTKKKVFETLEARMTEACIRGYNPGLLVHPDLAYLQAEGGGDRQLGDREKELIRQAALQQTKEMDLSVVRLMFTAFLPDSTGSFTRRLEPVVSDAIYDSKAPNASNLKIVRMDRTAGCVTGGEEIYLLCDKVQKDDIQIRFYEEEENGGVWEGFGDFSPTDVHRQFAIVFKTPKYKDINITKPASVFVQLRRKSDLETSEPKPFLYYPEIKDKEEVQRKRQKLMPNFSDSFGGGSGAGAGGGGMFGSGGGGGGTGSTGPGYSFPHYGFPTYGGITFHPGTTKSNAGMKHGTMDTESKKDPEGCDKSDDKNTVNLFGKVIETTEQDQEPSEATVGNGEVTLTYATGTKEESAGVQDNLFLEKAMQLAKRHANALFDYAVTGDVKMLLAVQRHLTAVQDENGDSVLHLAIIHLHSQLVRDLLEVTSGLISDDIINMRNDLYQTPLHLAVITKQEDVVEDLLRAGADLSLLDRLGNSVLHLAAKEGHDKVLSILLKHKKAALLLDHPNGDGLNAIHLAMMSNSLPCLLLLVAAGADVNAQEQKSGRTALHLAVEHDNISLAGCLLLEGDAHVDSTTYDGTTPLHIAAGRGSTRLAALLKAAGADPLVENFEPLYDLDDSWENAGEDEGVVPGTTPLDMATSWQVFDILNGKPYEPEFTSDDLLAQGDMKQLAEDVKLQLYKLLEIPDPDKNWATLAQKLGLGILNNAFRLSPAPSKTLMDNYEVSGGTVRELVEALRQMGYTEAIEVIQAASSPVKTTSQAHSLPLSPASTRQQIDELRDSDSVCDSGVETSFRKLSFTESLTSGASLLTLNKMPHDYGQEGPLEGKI

ClC1=C(Cl)C(Cl)(Cl)C(Cl)=C1Cl
not listed: [20]
inactive: all other assays above

CCCCCCCCCCCCN1CCCC1=O
not listed: [4] | [20]
inactive: all other assays above

CCOC(=O)CC(O)(CC(=O)OCC)C(=O)OCC
not listed: [20]
inactive: all other assays above

CCC(C)(C)C1CCC(O)CC1 (stereo unspecified)
not listed: [20]
inactive: all other assays above

OCCC(F)(F)C(F)(F)C(F)(F)C(F)(F)C(F)(F)C(F)(F)C(F)(F)C(F)(F)F
not listed: [20]
inactive: all other assays above

CC[C@H](C)[C@@H](C(=O)O)n1sc2ccccc2c1=O
not listed: [20]
inactive: all other assays above

CCc1nn(C2CCCCC2)c2cc(C3(C#N)CCC(C(=O)O)CC3)ccc12 (stereo unspecified)
inactive: [3] | [6] | [12] | [15] | [18]
active: [1] 75.7 µM | [2] 84.9 µM | [4] 13.1 µM | [5] 90.5 µM | [7] 78.9 µM | [8] 37.2 µM | [9] 80.1 µM | [10] 81.6 µM | [11] 50 µM | [13] 12.8 µM | [14] 11.4 µM | [16] 72.6 µM | [17] 33.6 µM | [19] 50 µM

CCCCOCCO
not listed: [20]
inactive: all other assays above

C[C@@H]1C[C@H]2[C@@H]3CCC4=CC(=O)C=C[C@]4(C)[C@@]3(F)[C@@H](O)C[C@]2(C)[C@@]1(O)C(=O)COP(=O)(O)O
not listed: [4] | [20]
inactive: all other assays above

CC[C@H](c1ccc(O)cc1)[C@@H](CC)c1ccc(O)cc1
active: [1] 68.1 µM | [2] 77.3 µM | [3] 73.8 µM | [5] 90.8 µM | [6] 96.5 µM | [8] 75.7 µM | [14] 82.8 µM | [16] 71.4 µM | [17] 80.4 µM | [18] 81.8 µM | [19] 78.8 µM
inactive: [7] | [9] | [10] | [11] | [12] | [13] | [20] | [15]

CN1CCN(c2ccccc2/C=C2\SCCN(c3ccc(Cl)c(Cl)c3)C2=O)CC1
inactive: [7] | [11] | [14] | [15] | [17]
active: [1] 60.9 µM | [2] 92.2 µM | [3] 50 µM | [4] 59.5 µM | [5] 12.4 µM | [6] 75.5 µM | [8] 84.9 µM | [9] 94.1 µM | [10] 93.9 µM | [12] 87.1 µM | [13] 14 µM | [16] 93.8 µM | [18] 81.3 µM | [19] 79.5 µM

OC1CCC(C2CCCCC2)CC1 (stereo unspecified)
not listed: [20]
inactive: all other assays above
